CHRM1 agonist: activates human CHRM1 receptor | P11229 | CHO-K1 hM1, Fluo-8 calcium fluorescence, agonist mode; 0% DMSO, 100% acetylcholine EC100 | activation, % at 3 µM | 360,000 tested, 0.33% active | AID 588814;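 active = activation above the run's mean compound activation plus 3 SD, cut at about 16% in these data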;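 also: peak over basal fluorescence ratio within a 140 s kinetic read after compound addition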
Target sequence (P11229 whole entry, looked up): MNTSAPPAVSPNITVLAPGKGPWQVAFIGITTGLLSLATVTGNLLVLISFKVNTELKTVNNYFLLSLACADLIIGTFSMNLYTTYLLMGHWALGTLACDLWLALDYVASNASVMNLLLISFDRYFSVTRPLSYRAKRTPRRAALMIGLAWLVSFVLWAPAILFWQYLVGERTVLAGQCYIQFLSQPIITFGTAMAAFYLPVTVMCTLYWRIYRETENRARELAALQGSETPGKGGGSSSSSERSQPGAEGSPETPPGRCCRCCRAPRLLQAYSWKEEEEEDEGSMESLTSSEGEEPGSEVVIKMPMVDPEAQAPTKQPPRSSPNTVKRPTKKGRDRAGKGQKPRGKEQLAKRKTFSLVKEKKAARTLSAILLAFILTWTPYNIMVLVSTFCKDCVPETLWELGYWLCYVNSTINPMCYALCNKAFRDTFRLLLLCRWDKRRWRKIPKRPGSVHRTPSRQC
CHO-K1 Ca ag: counter-screen for M1 agonists: effect in parental CHO-K1 cells; Fluo-8 calcium fluorescence; scaled to maximal ATP response, vehicle zero; activation, % at 3 µM; 360,000 tested, 0.48% active; in the data active = activation above about 15%;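 also: untransfected CHO-K1 host cells lacking M1 receptor as counterscreen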
CHO-K1 Ca antag: counter-screen for M1 antagonists: effect in parental CHO-K1 cells. 360,000 tested, 0.6% active. ATP-induced calcium, Fluo-8 fluorescence. AID 602250. inhibition, % at 3 µM;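 active = inhibition above a per-plate cutoff, the plate's mean sample inhibition plus 3 SD, cut at about 24% in these data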
CHRM1 PAM: human CHRM1 positive allosteric modulation; 360,000 tested, 0.088% active; P11229; CHO-K1 hM1, Fluo-8 calcium fluorescence, ACh EC20; 0% = ACh EC20, 100% = maximal ACh; activation, % at 3 µM; in the data active = activation above about 19%, passing the limit was not always enough
CHRM1 antagonist: human CHRM1 antagonism; inhibition, % at 3 µM; CHO-K1 hM1, Fluo-8 calcium fluorescence, ACh EC80 antagonist; 360,000 tested, 1.3% active;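 active = percent inhibition above its own plate's cutoff, namely the mean of that plate's compound wells plus 3 SD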;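 also: peak over basal fluorescence ratio during 140 s after agonist addition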
CHO-K1 Ca PAM: M1 PAM counterscreen hit in parental CHO-K1 cells | ATP EC20, Fluo-8 calcium fluorescence; 0% at ATP EC20, 100% at ATP max | activation, % at 3 µM | 360,000 tested, 0.02% active;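 active = activation above the run cutoff, the mean activation of all test compounds plus 3 SD, cut at about 40% in these data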;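 also: peak over basal fluorescence ratio in a 140 s read after ATP addition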
Each line names hits and unclear results; the compound was inactive in the other large screens. The list is not random: actives were taken first. Their share in the collection is about 2.3%.

COc1ccccc1OCCNC(=O)CN1C(=O)NC2(CCCCC2)C1=O	none
c1ccc(C(c2ccccc2)c2noc(CN3CCN(CC4CC4)CC3)n2)cc1	CHRM1 antagonist 93.5
COc1ccc(CCN2CC(C(=O)NCCCc3ccncc3)CCC2=O)cc1 (centres undefined)	CHO-K1 Ca antag 25
COc1ccc(NC(=O)COC(=O)Cc2ccc(-c3ccccc3)cc2)c(OC)c1	CHO-K1 Ca PAM 46
CCN(CC(=O)Nc1ccc(C)c(S(=O)(=O)N2CCOCC2)c1)Cc1ccccc1	none
Cc1cccc(Nc2nc3c(c(=O)n(C)c(=O)n3C)n2CC(O)CO)c1 (centres undefined)	CHO-K1 Ca antag 25
N#C/C(N=Nc1ccccc1O)=N\Nc1ccccc1O	CHO-K1 Ca ag 16.3
Cc1cc(C)c(OCC(=O)OCC(=O)N(C)C2CCS(=O)(=O)C2)c(C)c1 (centres undefined)	none
C=CCNC(=O)c1ccccc1Cl	CHO-K1 Ca ag 19
O=c1[nH]c2cc3c(cc2cc1CN(CCc1ccccc1)C(=S)NCCCN1CCOCC1)OCCO3	CHO-K1 Ca antag 60
Cc1ccc(S(=O)(=O)N2CCN(C(=O)c3ccc4nc[nH]c4c3)CC2)cc1	none
Cc1ccc(CNC(=O)C(c2ccccc2)c2ccccc2)cc1	none
CN(C)CCOCCSc1ccc(Cl)cc1	none
Cc1ccc(C(=O)OCC(=O)N2CCCC2)cc1	CHRM1 antagonist 21
CN(CC(=O)Nc1ccccc1Cl)C(=O)c1cccc(S(=O)(=O)N2CCN(c3ccc(F)cc3)CC2)c1	none
CCOC(=O)C1CCCN(C2CC(=O)N(c3ccc(NC(C)=O)cc3)C2=O)C1 (centres undefined)	CHRM1 agonist 36.2
CC1(C)CC2CC(C)(CN2C(=S)Nc2ccccc2)C1 (centres undefined)	CHO-K1 Ca ag 15.7
O=C(Nc1cccnc1)Nc1ccc(F)c(Cl)c1	CHO-K1 Ca ag 16
O=C(Nc1ccc(Cl)cc1)c1cccc(NC2=NC3CS(=O)(=O)CC3S2)c1 (centres undefined)	none
CCOC(=O)c1c(C)[nH]c(C(=O)OCC(=O)Nc2ccc(Cl)cn2)c1C	none
N#Cc1ccc(OCC(O)CN2CCC(C(O)(c3ccccc3)c3ccccc3)CC2)cc1 (centres undefined)	CHRM1 antagonist 32
CCOc1ccc(-c2nc(CS(=O)(=O)CC(=O)NCc3ccc(F)cc3)c(C)o2)cc1	none
Cc1ccc(NC(=O)c2ccccc2NS(=O)(=O)c2ccc(F)cc2)cc1S(=O)(=O)N1CCCCC1	CHO-K1 Ca antag 26
CCN1CCN(CCn2c(=S)[nH]c3ccccc3c2=O)CC1	CHRM1 antagonist 86
O=C(Cc1ccc(Cl)c(Cl)c1)N1CCOCC1	none
O=C(Nc1cccc(Cl)c1)Nc1nnc([C@H]2C[C@H](O)[C@@H](CO)O2)s1	none
Cc1cc(C(=O)NC2CCCc3c2cnn3-c2cccc(C)c2C)n(C)n1 (centres undefined)	CHO-K1 Ca antag 30, CHRM1 antagonist 34
CC(C)(C)c1cc(CCC(=O)NNC(=O)c2ccncc2)cc(C(C)(C)C)c1O	none
COC(=O)c1sc(NC(=O)c2cccc([N+](=O)[O-])c2)c(C(N)=O)c1C	none
COC(=O)c1ccc(CN2CCC(Oc3ccc(C(=O)N4CCCCC4)cc3)CC2)cc1	CHRM1 antagonist 97
CCn1c2ccccc2c2nc3ccccc3nc21	none
Brc1ccc(-c2c[n+]3c(n2-c2ccccc2)SCC3)cc1	CHRM1 antagonist 72.9
CCCCCCn1nc(C(=O)OCC(=O)c2c(N)n(C)c(=O)n(C)c2=O)c2ccccc2c1=O	CHRM1 antagonist 39
CC(=O)Oc1ccc(C(=O)Cc2ccccn2)c(O)c1	CHO-K1 Ca antag 24
Cc1cc(OCCCn2ccnc2)cc(C(C)C)c1	none
COc1cccc(NC(=O)Nc2ccc(C(C)(C)C)cc2)c1	CHO-K1 Ca ag 19.2, CHO-K1 Ca antag 45.5, CHRM1 antagonist 26.1
Cc1cc(C)cc(Cn2cc(CN3CC(N4CCN(C)CC4)CS3(=O)=O)nn2)c1 (centres undefined)	none (no result: CHRM1 agonist, CHRM1 PAM, CHRM1 antagonist)
COc1ccc(/C(N)=N/OC(=O)CCc2ccccc2)cc1OC	none
O=C(O)c1ccccc1C(=O)NCc1c(Cl)cccc1Sc1ccc(Cl)cc1	none
Cc1ccc(C(=O)NNC(=S)NC(=O)c2ccccc2)cc1	CHRM1 agonist 52.3, CHO-K1 Ca ag 70.3, CHO-K1 Ca antag 26.7, CHRM1 antagonist 52.3
CSc1cccc(CN2CCC(CO)(Cc3cccc(C(F)(F)F)c3)CC2)c1	CHRM1 antagonist 31.0
Cc1cc(C)c2oc(C(=O)N3CCN(C)CC3)cc(=O)c2c1	CHRM1 PAM 32
CCN(c1ccccc1)S(=O)(=O)c1cccc(C(=O)NCC(c2cccs2)N(C)C)c1 (centres undefined)	CHRM1 antagonist 52
COc1ccc(-n2sc3c(c2=S)-c2cc(OC)ccc2NC3(C)C)cc1	none
CC(Sc1nncs1)C(=O)Nc1ccc(S(=O)(=O)Nc2ncccn2)cc1 (centres undefined)	none
Cn1c(SCC(N)=O)nnc1-c1ccc(S(=O)(=O)N2CCCC2)cc1	none
COc1ccc(NC(=O)CC(NCc2ccccn2)C(=O)O)cc1 (centres undefined)	CHO-K1 Ca ag 18
O=C(Nc1c(F)cc(F)cc1Br)c1cc(-c2ccc(O)cc2)on1	CHRM1 agonist 18
Cc1ccn(CCC(=O)N2CCCC(N3CCN(c4ccccc4C)CC3)C2)n1 (centres undefined)	CHRM1 agonist 49
